For 39 molecules, growth results are on record in PubChem BioAssay (NCI).

Several values for one entry are separate records, joined by “and”; a condition that tells them apart may be missing. Equal entries are not always repeated. About 83,000 compounds went through this panel and 20% of them were active in at least one assay; those are over-represented in the sample as a whole.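 Results are percent growth after 48 hours of single-concentration exposure. 100 means growth as in untreated cells, lower positive values show inhibition; negative values down to -100 show cell death.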 Values without a mark were called inactive. Activity calls are given as the source filed them. The calls were made as follows: active = growth percent below 10; inactive = the rest.

In the experiment the test system is MDA-MB-468 breast. Briefly: NCI-60 one-dose screen, 48 h (100 = growth as untreated, 0 = no growth, -100 = all killed). To be noted: 10 µM unless noted.
Consider `CCC1=CCC[C@@]2(C)CCC[C@@]3(C)CCCC(C)(C)[C@]1([O-])[O+]32`, for which the growth was 94.5%.
For `CC(C)C(=O)Nc1ccc(-c2nc(-c3cccc(O)c3)c(-c3ccnc(Br)c3)[nH]2)cc1` the value was 15.1%; for `CC(C)(O)C(=O)O`, 108%.
Then `CCOC(=O)c1nn(CC(O)c2ccccc2)c(NC(=O)Nc2cccc(F)c2)c1C` (centres undefined), with 94.6%; and `COC(=O)c1c2c(c(C)[n+]([O-])c1C)C(=O)C(NCc1ccc(F)cc1)=CC2=O`, with -9.79% (active).
As for `CC(=O)c1nc2ccccc2n1CCn1cc(CC(N)C(=O)O)c2ccccc21` (centres undefined), the growth is 118%.
For `C=C(C)[C@@H]1CC[C@]2(CN)CC[C@]3(C)[C@H](CC[C@@H]4[C@@](C)(CCCN)[C@H](C(=C)C)CC[C@]43C)[C@@H]12` the value was 84.7%; for `COc1ccc(OC)c(-c2ccc(-c3ccccc3N)c3[nH]c4ccccc4c23)c1`, 72.1%.
`COc1cc([C@@H]2c3cc4c(cc3[C@H](SC(=N)N)[C@H]3COC(=O)[C@H]23)OCO4)cc(OC)c1OC`: the growth is -4.2% (active).
For `COc1ccc(N=Nc2ccc(O)c(=O)cc2)cc1` the value was -31.9% (active); for `CCCC(F)C(=O)O` (centres undefined), 108%.
For `CCc1cccc(C)c1NC(=O)c1sc2nc3c(cc2c1N)C(=O)CCC3` the value was 32.5%; for `O=C(NCCOCCOCCOCCNC(=O)c1cc2c(o1)C(=O)c1ccccc1C2=O)NC12CC3CC(CC(C3)C1)C2`, -33.8% (active); for `COc1ccc(C/C(C)=C(\c2ccc(OCCN3CCCCCC3)cc2)c2ccc(OC(=O)C3CCCCC3)cc2)cc1`, 45%.
For `CN1CCN(CC(=O)Nc2ccc(-c3nc4ccccc4s3)cc2)CC1` the value was -11.4% (active); for `N#CCc1ncc(-c2ccc(C(F)(F)F)cc2)c(NC2CCCCCC2)n1`, 42.3% [100 µM].
Turning to `Cc1c(Nc2nnc(SCC(=O)Nc3sc4c(c3C#N)CCCC4)s2)c(=O)n(-c2ccccc2)n1C`, the growth is 107%.
Then `COc1cccc(-c2nc3sccn3c2-c2ccnc(NCCCNS(=O)(=O)c3ccccc3)c2)c1`, with 1.62% (active); and `CCOC(=O)c1cnc2ccc(Cl)cc2c1NCCCN(C)C`, with -31.3% (active).
Then `Cn1cc(-c2nc(-c3c[nH]c4ncccc34)cs2)c2cccnc21`, with -6.43% (active).
Then `CCOc1ccc2nc3cc(N)ccc3c(N)c2c1`, with -84.6% (active) and -33.5% (active).
On to `COc1ccc(CCN2CC=Cn3c2nc2ccccc2c3=O)cc1`, for which the growth was -0.686% (active).
On to `O=C(Oc1ccccc1)C(Br)C(Br)c1ccccc1` (centres undefined), for which the growth was 56.7%.
Then `CC(Br)C(O)c1cc2c(cc1Br)OCO2` (centres undefined), with 108%; and `Cc1nn(-c2ccccc2)c2c1N=c1s/c(=C\c3cn(-c4ccccc4)nc3-c3ccc(Cl)cc3)c(=O)n1C(C)N2` (centres undefined), with 86.6%; and `COc1ccc(Cc2cc(-c3ccccc3)nn(Cc3ccccc3)c2=O)cc1OC`, with 42.9%.
`Cc1cc(N(CCNc2ccnc3cc(Cl)ccc23)Cc2ccc3c(c2)OCO3)nc(N2CCN(C)CC2)n1`: the growth is -59% (active).
With `C1CN(SSN2CCOCC2)CCO1`, the growth was -66.4% [100 µM] (active).
For `COc1cc2oc(-c3cccc(NC(=O)c4cccc(Br)c4)c3)cc(=O)c2c(OC)c1OC` the value was 66.8%; for `CC(C)OP(=O)(CCC(=O)c1c[nH]c2ccccc12)OC(C)C`, 107%; for `Nc1nnc(C(=O)c2cnc3n(c2=O)CCCCC3)s1`, 90.4%.
With `Cc1nccc2c3ccc(OCc4cn(-c5ccc(Cl)cc5)nn4)cc3n(CCCc3ccccc3)c12`, the growth was 10.6%.
Consider `CCCCCCCCCCCCCCCCCCSC1=CC(=O)C(OC)=C(OC)C1=O`, for which the growth is 105%.
For `CC(=O)Nc1ccccc1-c1n[nH]c(=O)[nH]c1=O` the value was 102%.
For the molecule `COc1cc2c3c(n(CCCN4CCCC4)c(=O)c2cc1OC)-c1cc2c(cc1C3=O)OCO2`, the growth is 84.1%.
As to `COc1ccc(-n2nnc(C(=O)O)c2-c2cc(OC)c(OC)c(OC)c2)cc1`, the growth is 102%.
Then `N#Cc1c(N)nc(N)nc1Nc1ccc(Br)cc1`, with 89.6%.
For `Nc1c(C(=O)Nc2cccc(Cl)c2)sc2nc3c(cc12)C(=O)CCC3` the value was -10.6% (active).
On to `C=C1c2c(C)nn(-c3ccc(C#CCOC4OC(CO)C(O)C(O)C4O)cc3)c2N(C)C23C[C@H]1C1(C)c4c(C)nn(-c5ccc(C#CCOC6OC(CO)C(O)C(O)C6O)cc5)c4N(C)C(C)(C[C@H]12)C3` (some centres undefined), for which the growth is -16.4% (active).
